The structures appear in SMILES notation. Several values for one entry are separate records, joined by “and”; a condition that tells them apart may be missing. Equal values may be shown once. Compounds without any hit were thinned out: in the full panel of roughly 83,000, 20% have a hit.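 Negative percent growth values reflect cell death: -40 means 40% of the cells present at the start died, and -100 means all died.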 A number with no mark means an inactive call. Activity calls are given as the source filed them. The calls were made as follows: active = growth percent below 10; inactive = the rest.

Common to all, as to experiment: NCI-60 one-dose screen, 48 h (100 = growth as untreated, 0 = no growth, -100 = all killed)
What all share (conditions): 10 µM unless noted

The subject of assay [1] is NCI-H23 lung.
The test system of assay [2] is NCI-H226 lung.
Assay [3] deals with NCI-H322M lung.
In assay [4] the test system is HOP-62 NSCLC.
Assay [5] has as its system NCI-H460 lung.
Assay [6] relates to HOP-92 NSCLC.
Assay [7] relates to NCI-H522 lung.
Assay [8] concerns A549/ATCC NSCLC.
For assay [9], the system named is 786-0 renal.
The subject of assay [10] is COLO 205 colon.

For `CC[C@H](C)[C@H](NC(=O)[C@H]1CCCCN1C)C(=O)N(C)[C@H](C[C@@H](OC(C)=O)c1cccc(C(=O)N[C@@H](Cc2ccccc2)C[C@H](C)C(=O)OC)n1)C(C)C`, the growth is 22.4% in assay [1]; 23.3% in assay [2]; 40.3% in assay [3]; 3.61% (active) in [4]; 7.06% (active) in [5]; -0.87% (active) in assay [6]. Besides, the growth was -11.6% (active) in assay [7], 10.5% in assay [8], 14.5% in assay [9] and -71.6% (active) in assay [10].

As for `CO[C@@H]([CH2][Hg][O]C(=O)c1ccccc1)[C@@H]([CH2][Hg][O]C(=O)c1ccccc1)OC`, the growth in assay [1] was 102%; in assay [2] it was 93.2%; in assay [3], 105%; in assay [4] it was 81.8%; in assay [5] it was 103%; in [6], 114%. Besides, the growth was -53.9% (active) in [7], 95.6% in assay [8], 101% in assay [9] and 84.8% in assay [10].

As for `N#CC(C#N)=Cc1cccc(F)c1`, the growth in assay [1] is 102%; in [2], 103%; in assay [3], 104%; in [4] it was 95.2%; in assay [5], 105%; in assay [6] it was 130%. Further, the growth was 99.4% in [7], 100% in [8], 103% in assay [9] and 115% in assay [10].

For `COc1cc(-c2ccc(N)c(OC)c2)ccc1N`, the growth in assay [1] is 101%; in [2] it was 110%; in [3] it was 84.4%; in assay [4] it was 95.5%; in assay [5] it was 114%; in assay [6], 110%. Moreover, the growth in [7] was 131%; in [8], 108%; in assay [9] it was 106%; in assay [10], 120%.

In the case of `Cc1cc[c-]cc1.Fc1c[c-]c(-c2ccccn2)c(F)c1.[Pt+2].c1ccc([PH+](c2ccccc2)c2ccccn2)cc1`, the growth in [1] was 70%; in assay [2] it was 58.1%; in assay [3] it was 83.6%; in [4] it was 90.6%; in assay [5], 61.5%; in assay [6], 56.3%. The growth was 64.4% in assay [7], 41.8% in [8], 63.5% in assay [9] and 32.9% in assay [10].

`CCC(=O)C(CC(C)N1CCCCCC1)(c1ccccc1)c1ccccc1` (stereo not given): the growth in assay [1] is 91.6%; in assay [2], 92.6%; in assay [3], 84.7%; in [4], 85.6%; in assay [5], 103%; in assay [6] it was 65.9%. The growth is 83% in assay [7], 87.8% in assay [8], 87.4% in assay [9] and 93% in assay [10].

Take `COC(=O)C12C3C4C1C1C2C3C41NC(=O)c1csc([C@@H](C[C@H](C(C)C)N(C)C(=O)[C@@H](NC(=O)[C@H]2CCCCN2C)C2CC2)OC(C)=O)n1` (stereo not given in full): the growth in assay [1] was 35.8%; in [2] it was 16.5%; in assay [3] it was 38.5%; in assay [4], 4.51% (active); in [5], 7.89% (active); in assay [6] it was 22.6%. The growth in [7] was -21.1% (active); in assay [8], 13%; in assay [9] it was 22.7%; in [10] it was -65.4% (active).

Turning to `CC1OC(=O)C(C(C)C)NC(=O)C(C(C)C)OC(=O)C(C(C)C)NC(=O)C(C)OC(=O)C(C(C)C)NC(=O)C(C(C)C)OC(=O)C(C(C)C)NC(=O)C(C)OC(=O)C(C(C)C)NC(=O)C(C(C)C)OC(=O)C(C(C)C)NC1=O` (stereo not given), the growth in assay [1] was -2.18% (active); in assay [2] it was 0.0533% (active); in assay [3], -3.44% (active); in [4] it was -50% (active); in assay [5], -11.9% (active); in assay [6], -38.8% (active). For the same compound, the growth in assay [7] was -21.2% (active); in [8], -41.2% (active); in assay [9] it was -6.45% (active); in assay [10], -81% (active).

With `C[C@]12CCc3sc(Nc4ccc(OC(F)(F)F)cc4)nc3C1=CC[C@@H]1[C@@H]2CC[C@]2(C)C(=O)CC[C@@H]12`, the growth is 75.5% in assay [1]; 74.9% in assay [2]; 77.3% in assay [3]; 80% in assay [4]; 53.3% in assay [5]; 75% in assay [6]. The growth in [7] is 89.1%; in assay [8], 67%; in [9] it was 30.5%; in [10] it was 67.9%.

As for `Oc1ccc(O)c(Cl)c1`, the growth in assay [1] was 96.2% and 88.3%; in [2], 94.5% and 98.5%; in assay [3], 109% and 98.2%; in [4], 109%; in assay [5], 99.7% and 102%; in assay [6] it was 87.6% and 102%. For the same compound, the growth in [7] was -92.2% (active) and -1.35% (active); in assay [8], 92.5% and 111%; in assay [9], 108% and 112%; in assay [10], 109% and 99.8%.

Regarding `COc1cc2c(cc1OC)-c1c3c(cc4c1[C@@H](C2)N(C)CC4)OCO3`, the growth in assay [1] was 51.3%; in assay [2], 51%; in assay [3], 36.9%; in assay [4], 44.3%; in [5], 17.3%; in [6], 6.02% (active). Moreover, the growth was 5.61% (active) in [7], 53.3% in [8], 40.2% in assay [9] and 31.4% in assay [10].

On to `CO/N=C1\CC[C@]2(C)[C@H]3CC[C@]4(C)C(=O)CC[C@H]4[C@@H]3C[C@@H]3SC(N)=N[C@@]32C1`, for which the growth in [1] was 99.4%; in assay [2], 107%; in assay [3] it was 105%; in assay [4], 112%; in assay [5], 98.9%; in assay [6], 105%. Moreover, the growth in assay [7] is 94.9%; in assay [8], 101%; in [9], 98%; in assay [10], 111%.

These data come from PubChem BioAssay (NCI).
